JMJD2A Tudor: blocks the human JMJD2A Tudor domain | O75164 | AlphaScreen JMJD2A-Tudor / H3K4me3 peptide binding | Potency, µM (top dose mostly 114 µM), inactives show top-dose activity change, negative = inhibition, usual class: inhibitors | actives 4.4% (n = 390,000); also: % is scaled to controls: 0 for no effect and ±100 for the full control effect; nearly all actives have a fitted effect of over 50% in size
BAZ2B inh: BAZ2B (human) inhibition. AlphaScreen BAZ2B-H3K14Ac peptide displacement. Potency, µM (top dose mostly 114 µM), without a hit: at the top dose activity change, negative = inhibition, actives largely listed as inhibitors. actives 4.4% (n = 360,000). Q9UIF8; also: % is scaled to controls: 0 for no effect and ±100 for the full control effect; nearly all actives have a fitted effect of over 60% in size
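BAZ2B (50 nM) with biotin-H3(5-23)K14Ac peptide (50 nM) in PBS pH 7.4, 0.01% Tween-20, preformed 30 min, then compound 30 min at room temperature; top concentration 110uM. AlphaScreen streptavidin donor/nickel chelate acceptor beads (10 ug/mL final), 20 min dark, signal read.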
HP1b binding inh: inhibitors of HP1-beta chromodomain binding to methylated histone tails. AlphaScreen HP1-beta / biotin-H3K9me3 peptide binding. Potency, µM (series often up to 114 µM), inactives show at the top dose activity change, negative = inhibition, actives largely listed as inhibitors. actives 0.56% (n = 390,000). P83916; also: nearly all actives have a fitted effect of over 70% in size
Target sequence (P83916 whole entry, looked up): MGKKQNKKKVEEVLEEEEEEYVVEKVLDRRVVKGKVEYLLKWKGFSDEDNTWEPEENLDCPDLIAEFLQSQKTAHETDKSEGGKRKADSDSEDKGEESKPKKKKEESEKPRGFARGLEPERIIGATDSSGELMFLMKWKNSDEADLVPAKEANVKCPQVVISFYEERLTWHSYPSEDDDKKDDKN
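HP1-beta protein (50 nM final) preincubated 30 min at room temperature with biotinylated H3(1-18)K9me3 peptide (50 nM) in PBS pH 7.4, 0.01% Tween-20, then compound added for 30 min. AlphaScreen streptavidin donor/nickel chelate acceptor beads (10 ug/mL final), 30 min dark, luminescence read.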
Sfp inh: Sfp phosphopantetheinyl transferase inhibition. Q9F4F7. actives 3.5% (n = 310,000). Potency, µM, for the others: largest response in the series, negative = inhibition, actives largely listed as inhibitors. AID 1490. Biochemical Sfp PPTase activity, qHTS;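 also: the enzyme is Sfp with the accession as filed and its product quenches rhodamine fluorescence; 0% = enzyme reaction without inhibitor and -100% = no enzyme wells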
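Fluorescence-quenching assay: 15 nM Sfp-PPTase preincubated 15 min at room temperature with compound, then 5 uM rhodamine-CoA and 12.5 uM BHQ-2-labelled YbbR peptide added. Fluorescence (ex 525/em 598 nm) read at start and after 30 min; difference gives rate.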
L3MBTL1 inh: L3MBTL1 (human) inhibition | AlphaScreen L3MBTL1–H3K9me1 peptide binding | Potency, µM (highest dose often 57.1 µM), for the others: at the highest dose activity, negative = inhibition, most hits filed as inhibitors | actives 0.66% (n = 230,000) | AID 485360; also: % is scaled to controls: 0 for no effect and ±100 for the full control effect; nearly all actives have a fitted effect of over 60% in size
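L3MBTL1 50 nM + b-AHA-H3(1-15)K9me1 75 nM, 30 min RT; compound added, 30 min RT; streptavidin donor/Ni-chelate acceptor beads 10 ug/mL each final, 30 min RT dark; AlphaScreen read.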
G9a block: G9a (human) methyltransferase inhibition. G9a H3K9 monomethylation, AlphaScreen, 2 h. Potency, µM (top dose mostly 102 µM), without a hit: top-dose activity, negative = inhibition, usual class: inhibitors. actives 8.8% (n = 350,000). AID 504332; also: % is scaled to controls: 0 for no effect and ±100 for the full control effect; nearly all actives have a fitted effect of over 75% in size
Target sequence (Q96KQ7 913-1193 limits assumed): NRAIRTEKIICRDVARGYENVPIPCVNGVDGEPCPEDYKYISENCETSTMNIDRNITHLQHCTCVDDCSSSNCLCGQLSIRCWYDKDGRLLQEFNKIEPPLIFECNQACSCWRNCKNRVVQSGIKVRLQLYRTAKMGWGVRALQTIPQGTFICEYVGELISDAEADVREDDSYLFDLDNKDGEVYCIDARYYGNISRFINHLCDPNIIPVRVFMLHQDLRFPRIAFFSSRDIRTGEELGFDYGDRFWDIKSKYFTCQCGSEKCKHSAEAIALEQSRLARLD
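Compounds were preincubated with 20 nM G9a for 15 min, after which biotinylated H3K9 peptide (500 nM) and SAM (20 uM) started a 2 h room-temperature reaction. Monomethylated product was quantified by antibody-based AlphaScreen chemiluminescence.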
Active calls of the source: *; ? = inconclusive; nt = no result given; ! = a repeat was not active; [ ] = dose if it differs, or a comment. Hits are enriched below; roughly 12% of the tested compounds scored in any of these assays. Calls follow the shape of the dose curve; as a rule, active = well fitted curve in the direction sought with a large enough effect; inconclusive = small, poorly fitted or top-dose-only effect, or another doubt; inactive = no such curve, though single readings can be large; an effect the other way counts as inactive or inconclusive. Potency is read from the fitted curve at half-maximal effect.

SMILES | JMJD2A Tudor | BAZ2B inh | HP1b binding inh | Sfp inh | L3MBTL1 inh | G9a block
CCOc1cccc(CNc2ccc(O)cc2)c1OCc1ccc(Cl)cc1 | 79µM* | -35%[57.1 µM] | -7% | 45µM* | ? | 14µM*
COc1ccc(NC(=O)c2cnc3sc(N4CCOCC4)nn3c2=O)c(OC)c1 | -8% | -6% | 19% | nt | nt | -19%[59 µM]
O=C(CSC1=NS(=O)(=O)c2cc(F)ccc2N1)Nc1ccccc1 | ? | 3% | 17% | nt | 0% | -22%
COc1ccccc1CNC(=O)c1ccc(Cn2c(SCc3ccccc3)nc3cccnc32)cc1 | -10% | -27% | 31% | nt | nt | -37%[59 µM]
CCCN1C(=O)C2(c3ccccc31)c1c(oc3ccc(C)cc3c1=O)C(=O)N2CCOC (centres undefined) | -1% | -15% | 24% | nt | nt | -3%[59 µM]
COc1ccc(N(C(=O)c2ccco2)C(C(=O)NC2CCCC2)c2cccs2)cc1OC (centres undefined) | -3% | 14% | 17% | 40µM* | -3% | ?
Cc1ccc2cc(C3CC(c4ccco4)=NN3C(=O)CCC(=O)O)c(Cl)nc2c1 (centres undefined) | 22µM* | -9% | ? | 0% | -6% | ?
Nc1n[nH]c(=S)n1/N=C1/C(=O)Nc2ccccc21 | 2.5µM* | -25% | 16µM* | 11µM* | 7% | 1µM*
CN(CCc1ccccc1)C(=O)c1cc(COc2ccc(F)cc2Cl)on1 | 72% | 58% | 164% | 8% | nt | 184%
O=C1NN(c2ccccc2)C(=O)/C1=C\c1ccccc1 | -15% | -21% | 33% | -25% | -11% | 40µM*
CN(CC(=O)Nc1cccc(F)c1)C(=O)c1cccc(-n2cccc2)c1 | 28µM* | 28µM* | ? | nt | 7.1µM* | ?
Cc1nnc(N2CCCC(C(=O)NCCc3ccc(Cl)cc3)C2)c2nn(-c3ccccc3)c(C)c12 (centres undefined) | -9% | -38% | 16% | nt | nt | -8%[59 µM]
COc1ccc(CC2CCOC2=O)cc1 (centres undefined) | -23% | nt | 12% | 12% | -3% | -16%[59 µM]
COc1ccc(-n2cc(-c3ccccc3)[nH]c2=S)c(OC)c1 | ? | ? | -1% | ? | nt | ?
COC(=O)CCc1sc(Nc2ccc(OC)cc2)nc1-c1ccc(OC)cc1 | ? | -34% | -16% | nt | nt | 8.9µM*
OC(c1cccc(Cl)c1)c1nccc2ccccc12 (centres undefined) | -30% | -31% | 39% | 2% | 4% | 40µM*
Nc1ccc(Br)c2cccnc12 | -29% | -33% | 17% | -25% | -20% | 32µM*
c1ccc(SCCCCNC2CCCC2)cc1 | 3.2µM* | 56µM* | -18%[57 µM] | -13% | 2% | 8.9µM*
CCSc1nnc(-c2cccnc2)n1Cc1ccco1 | -18% | -2% | 5% | 40µM* | -3% | -21%[59 µM]
CCC1(C(=O)OC)NC(c2ccco2)C2C(=O)N(c3ccccc3)C(=O)C21 (centres undefined) | -5% | 5% | 54% | -12% | -10% | 9%[59 µM]
Fc1ccc(CN2CCN(C(c3ccccc3)c3ccccc3)CC2)cc1 | 22µM* | 50µM* | ? | -26% | -5% | 32µM*
CCn1c(COc2ccc3c(c2)OCO3)nnc1SCC(=O)c1ccccc1 | -18% | ? | 13% | ? | -12%[11.4 µM] | 11µM*
CCOC(=O)C1CCCN(c2c(NCCCN(C)c3ccccc3)c(=O)c2=O)C1 (centres undefined) | -13% | 0% | 34% | -1% | nt | 56µM*
CN(C)S(=O)(=O)c1ccc2c(c1)/C(=C/c1cc3c([nH]1)CCCC3)C(=O)N2 | -30% | 2% | 29% | nt | -9% | 11µM*!
COc1ccc(C2=C(N)c3ccccc3C2=O)cc1 | -17% | -30% | 6% | 10% | nt | ?
SMILES | JMJD2A Tudor | BAZ2B inh | HP1b binding inh | Sfp inh | L3MBTL1 inh | G9a block
CO[C@]1(C2=NCCN2)COc2ccccc2O1 | nt | nt | nt | -20% | nt | nt
N#CCCn1c(=O)c(-c2cccc(C#N)c2)nc2cnc(Oc3cccc(Cl)c3)nc21 | nt | nt | nt | 10% | nt | -15%[0.501 µM]
Cc1nc2nc(NCc3ccc(Cl)cc3)[nH]n2c(=O)c1Cc1ccccc1 | -16% | -9% | 28% | nt | nt | ?
CC1CCCC(NC(=O)COC(=O)c2ccc(N(C)C)cc2)C1C (centres undefined) | -9% | -6% | 29% | -13% | nt | -24%
CC(=O)c1cccc(NC(=O)c2ccc3nc(C(C)C)oc3c2)c1 | -13% | -7% | 11%[57 µM] | nt | nt | 3%[59 µM]
CN(C)S(=O)(=O)c1ccc2c(c1)C(=O)c1cc(S(=O)(=O)N(C)C)ccc1CC2 | -23% | 8% | 28% | nt | -3% | 14%[0.501 µM]
COc1ccc(C(CC(=O)Nc2ccc(C)cn2)N2Cc3ccccc3C2=O)cc1OC (centres undefined) | -7% | -37% | 24% | nt | nt | ?
CCSc1ncc(Cl)c(C(=O)N(Cc2ccccc2)Cc2ccco2)n1 | 2% | 24% | 55% | nt | nt | 17%[59 µM]
OCC1OC(O)C(O)C(O)C1O (centres undefined) | nt | nt | nt | 18% | nt | 29%[59 µM]
C(=N\N1CCN(Cc2cccc3ccccc23)CC1)/c1ccco1 | 56µM* | ? | 45µM* | -17% | nt | 40µM*
O=C1C2C3C=CC(CC3)C2C(=O)N1c1ccc(Cl)cc1 (centres undefined) | 1% | 35% | 26% | 18% | 27%[2.29 µM] | -10%[0.501 µM]
CC(=O)Nc1ccc(C=CC=Cc2cccc([N+](=O)[O-])c2)cc1 | 79µM* | nt | ? | nt | nt | nt
O=C1CC(c2nc3ccccc3n2CCCOc2ccccc2)CN1c1ccc(F)cc1 (centres undefined) | -7% | -10% | 27% | nt | nt | 7%[59 µM]
COc1cc(OC)c(OC)cc1/C=N/NC(=O)c1cnccn1 | ? | -14% | 18% | -21% | 3% | 25%
Cc1cccc(C)c1OCCn1c(CCNC(=O)C2CCCCC2)nc2ccccc21 | -17% | -30% | 30% | nt | nt | 6%[59 µM]
Cc1ccccc1NC(=O)C1c2cccc[n+]2CC(=O)N1c1c(C)cccc1C (centres undefined) | 50µM* | 45µM* | ? | 50µM* | -1% | 5.6µM*
[O-]c1n[n+](-c2ccc(Cl)cc2)cc2ccccc12 | 14µM* | -10% | 4% | 12% | 1% | 35µM*
O=C(Cn1c(NCCCO)nc2ccccc21)c1ccc(Cl)cc1Cl | -25% | -31% | -2% | -14% | nt | 79µM*
Cc1ccc(Cn2ncc3c4sc(C)cc4n(C)c3c2=O)cc1 | -23% | nt | nt | nt | nt | nt
O=c1[nH]c(/C=C\c2cccc(O)c2)nc(O)c1[N+](=O)[O-] | -2% | 5% | 35% | 10% | 3% | -74%
COC(=O)c1ccccc1NC(=O)c1ccc2c(c1)CCN2S(C)(=O)=O | -14% | 6% | 40% | nt | nt | -1%[59 µM]

Source: PubChem BioAssay (National Center for Advancing Translational Sciences (NCATS))
